This note sets out measurements from ChEMBL document CHEMBL4513146, “CO-ADD screening of Karazin Kharkiv National University (Ukraine) compounds”.

By Inhibition is commonly meant the change of the read-out against control, counted positive when it falls.

Potency and affinity values are given separately.

In one test the test system is Staphylococcus aureus. Conditions: Concentration 32 ug.mL-1;; ASSAY_TEST Inhibition of Bacterial Growth; detection method Absorption (OD600); MEDIA CAMHB; plate type 384well; NBS; CORNING #3640; time 18 hr.
The next test relates to Escherichia coli. Conditions: Concentration 32 ug.mL-1;; ASSAY_TEST Inhibition of Bacterial Growth; detection method Absorption (OD600); MEDIA CAMHB; plate type 384well; NBS; CORNING #3640; time 18 hr.

For `Cc1nnc2c(S(=O)(=O)N(Cc3ccccc3F)c3cc(F)cc(F)c3)cccn12`, the Inhibition in the test on Staphylococcus aureus was -8.28%; in the test with Escherichia coli it was 2.33%.

In the case of `CCc1ccc(NC(=O)Cn2nc3c4cc(-c5ccc(Cl)cc5)nn4ccn3c2=O)cc1`, the figures for the Inhibition with Staphylococcus aureus and in the test on Escherichia coli were 10.21% and 3.59%, respectively.

As to `Cc1ccc(-c2cc3c4nn(CC(=O)Nc5ccc(F)cc5)c(=O)n4ccn3n2)cc1C`, the Inhibition with Staphylococcus aureus was -6.62%; with Escherichia coli it was -8.95%.

Take `COc1cccc(Sc2nc3ccccc3n3c(=O)n(CC(=O)Nc4cc(C)cc(C)c4)nc23)c1`: the Inhibition was found to be 0.14% in the test with Staphylococcus aureus and 3.24% with Escherichia coli.

For `COc1ccc(NC(=O)Cn2nc3ccc(Sc4ccccc4)nn3c2=O)cc1`, the Inhibition is recorded as 7.63% with Staphylococcus aureus and -10.85% in the test on Escherichia coli.

As for `COc1cccc(-n2ccn3c(SCC(=O)Nc4ccc(OC)c(OC)c4)nnc3c2=O)c1`, the Inhibition is 14.09% with Staphylococcus aureus and -2.6% in the test on Escherichia coli.

Regarding `COc1cccc(Sc2nc3ccccc3n3c(=O)n(CC(=O)Nc4c(C)cc(C)cc4C)nc23)c1`, the figures for the Inhibition with Staphylococcus aureus and with Escherichia coli were 1.84% and -6.13%, respectively.

With `CCC(C)NC(=O)Cn1nc2ccc(SCc3ccc(Cl)cc3)nn2c1=O` (configuration not stated), the Inhibition with Staphylococcus aureus is listed as 7.31%; in the test on Escherichia coli, -1.43%.

Consider `COc1cccc(CN(c2ccc(F)c(F)c2)S(=O)(=O)c2ccc3nnc(C)n3c2)c1`, for which the Inhibition was 7.3% in the test with Staphylococcus aureus and -2.88% in the test with Escherichia coli.

In the case of `CCc1ccccc1NC(=O)Cn1nc2n(CCC(C)C)c(=O)c3sccc3n2c1=O`, the results for the Inhibition in the test with Staphylococcus aureus and in the test with Escherichia coli were -2.34% and -9.52%, respectively.

In the case of `COC(=O)c1ccccc1NC(=O)Cn1nc2c3cc(-c4ccc(Cl)cc4)nn3ccn2c1=O`, the Inhibition in the test with Staphylococcus aureus came out at 10.87%; in the test on Escherichia coli, 6.58%.

`COc1ccccc1Cn1c(=O)c2sccc2n2c(=O)n(Cc3ccccc3)nc12`: the Inhibition in the test with Staphylococcus aureus is 4.84%; in the test with Escherichia coli, -5.32%.

`CC(=O)Nc1ccc(NC(=O)CSc2nc3ccccc3n3cnnc23)cc1`: the Inhibition in the test on Staphylococcus aureus was -1.2%; in the test with Escherichia coli, 2.28%.

For the compound `CCCCOc1ccc(-c2cc3c4nnc(SCC(=O)Nc5cc(C)ccc5OC)n4ccn3n2)cc1`, the Inhibition in the test on Staphylococcus aureus was -29%; in the test with Escherichia coli, -22.73%.

As to `CCC(C)NC(=O)Cn1nc2n(Cc3cccs3)c(=O)c3sccc3n2c1=O` (configuration not stated), the Inhibition in the test on Staphylococcus aureus is 3.01%; in the test with Escherichia coli, -5.74%.

On to `Cc1ccc(-c2cc3c4nn(CC(=O)Nc5ccc6c(c5)OCO6)c(=O)n4ccn3n2)cc1`, for which the Inhibition in the test with Staphylococcus aureus is listed as 12.49%; in the test on Escherichia coli, -1.53%.

Turning to `Cc1ccc(CNC(=O)Cn2nc3c(N4CCN(c5ccccc5C)CC4)nccn3c2=O)cc1`, the results for the Inhibition in the test with Staphylococcus aureus and in the test with Escherichia coli were 4.45% and -8.18%, respectively.

As for `COc1ccc(C)cc1NC(=O)Cn1nc2ccc(SC(C)(C)C)nn2c1=O`, the Inhibition is 2.65% in the test on Staphylococcus aureus and -6.39% in the test with Escherichia coli.

On to `CCOc1ccc(-n2ccn3c(SCC(=O)c4ccc(F)cc4)nnc3c2=O)cc1`, for which the Inhibition is 21.72% in the test on Staphylococcus aureus and 2.02% with Escherichia coli.

In the case of `CCCCN(C)c1ccc2nnc(CCc3nc(-c4ccc(OCc5ccccc5)cc4)no3)n2n1`, the Inhibition is given as -12.25% in the test on Staphylococcus aureus and -8.06% in the test with Escherichia coli.

Consider `O=c1c2sccc2n2c(=O)n(Cc3ccc(F)cc3)nc2n1Cc1cccs1`, for which the Inhibition in the test with Staphylococcus aureus is on record as 13.21%; in the test with Escherichia coli, -2.41%.

As for `O=C(Cn1nc2c(SC3CCCCC3)nccn2c1=O)Nc1ccc(F)cc1`, the Inhibition with Staphylococcus aureus is listed as 2.79%; with Escherichia coli, -5.61%.

Consider `COc1cccc(Cn2nc3n(CCC(=O)NC4CCCCC4)c(=O)c4ccccc4n3c2=O)c1`, for which the Inhibition was 6.84% in the test on Staphylococcus aureus and -3.05% in the test on Escherichia coli.

As for `COc1ccc(-c2nc(CSc3nc4ccccc4n4c(C(C)C)nnc34)c(C)o2)cc1OC`, the results for the Inhibition with Staphylococcus aureus and in the test with Escherichia coli were -10.5% and 0.54%, respectively.

Turning to `COc1ccc(-c2nc(CSc3nc4ccccc4n4c(C(C)C)nnc34)c(C)o2)cc1`, the Inhibition in the test with Staphylococcus aureus is given as -9.17%; with Escherichia coli, -2.62%.

In the case of `Cc1ccc(NC(=O)c2ccc3nnc(SCC(=O)Nc4ccc(Br)cc4)n3c2)cc1`, the Inhibition in the test with Staphylococcus aureus is -2.55%; in the test on Escherichia coli it was -1.72%.

As for `Cc1cccc(N(Cc2cccc(F)c2)S(=O)(=O)c2cccn3c(C)nnc23)c1`, the Inhibition is on record as 20.9% in the test with Staphylococcus aureus and -1.19% in the test with Escherichia coli.

Turning to `O=C(CCc1nnc2c(N3CCCCC3)nc3ccccc3n12)NCc1ccc(Cl)cc1`, the Inhibition with Staphylococcus aureus is 12.63%; in the test with Escherichia coli it was 0.78%.

Take `O=C(Cn1nc2c(SC3CCCCC3)nccn2c1=O)Nc1cccc(Cl)c1`: the Inhibition is reported as -15.22% in the test with Staphylococcus aureus and -17.9% in the test on Escherichia coli.

Regarding `COc1cccc(CNC(=O)CSc2nnc3c(=O)n(-c4ccccc4)ccn23)c1OC`, the Inhibition was 2.64% in the test on Staphylococcus aureus and -7.08% in the test on Escherichia coli.

Turning to `CCCCc1ccc(NC(=O)Cn2nc3c(Sc4ccccc4)nccn3c2=O)cc1`, the Inhibition is on record as 4.84% in the test with Staphylococcus aureus and -9.71% with Escherichia coli.

For the compound `O=C(CSc1nnc2c3cc(-c4ccccc4)nn3ccn12)NCc1ccc(Cl)cc1`, the Inhibition in the test on Staphylococcus aureus is recorded as 6.91%; with Escherichia coli, -1.12%.

As for `CC(C)(C)NC(=O)Cn1nc2n(Cc3ccco3)c(=O)c3sccc3n2c1=O`, the Inhibition in the test on Staphylococcus aureus is listed as -2.47%; in the test with Escherichia coli, -8.7%.

As to `COc1ccc(-c2cc3c4nn(CC(=O)Nc5ccc(OC)c(Cl)c5)c(=O)n4ccn3n2)cc1`, the Inhibition in the test on Staphylococcus aureus is on record as -2.49%; in the test on Escherichia coli, -6.71%.

Turning to `CCOC(=O)c1ccc(NC(=O)Cn2nc3c4cc(-c5ccc(Cl)cc5)nn4ccn3c2=O)cc1`, the Inhibition in the test on Staphylococcus aureus is 1.13%; in the test on Escherichia coli, -5.39%.

For the compound `CCCc1nnc2c(=O)n(CC(=O)Nc3ccc(C(C)=O)cc3)c3ccccc3n12`, the Inhibition in the test with Staphylococcus aureus amounted to 1.62%; with Escherichia coli, 1.52%.

On to `Cc1cc2nn(CC(=O)Nc3ccc(F)c(F)c3)c(=O)n2c(Nc2ccc(F)c(C)c2)n1`, for which the values for the Inhibition in the test on Staphylococcus aureus and with Escherichia coli were 9.7% and -3.91%, respectively.

Take `Cc1cc2nn(CC(=O)Nc3ccc(F)cc3)c(=O)n2c(Nc2ccccc2C)n1`: the figures for the Inhibition in the test on Staphylococcus aureus and in the test with Escherichia coli were 11.27% and 1.51%, respectively.

Regarding `CC(C)c1nnc2c(SCC(=O)Nc3cccc(Br)c3)nc3ccccc3n12`, the figures for the Inhibition with Staphylococcus aureus and in the test with Escherichia coli were 4.41% and -8.3%, respectively.

On to `Cc1oc(-c2ccccc2)nc1CSc1nc2ccccc2n2c(C(C)C)nnc12`, for which the Inhibition in the test on Staphylococcus aureus is on record as -2.26%; with Escherichia coli, -5.26%.

With `O=C(Cn1nc2c3sc(N4CCCC4)nc3ncn2c1=O)Nc1ccc(C(F)(F)F)cc1`, the figures for the Inhibition in the test with Staphylococcus aureus and in the test with Escherichia coli were 13.19% and -0.19%, respectively.

Turning to `COC(=O)c1ccc(CN(c2ccc(F)cc2)S(=O)(=O)c2cccn3c(C)nnc23)o1`, the Inhibition is listed as 11.5% in the test on Staphylococcus aureus and -1.28% with Escherichia coli.

As for `O=C(Cn1nc2ccc(Sc3ccccc3)nn2c1=O)Nc1ccc(Cl)cc1`, the Inhibition in the test with Staphylococcus aureus stood at 14.57%; in the test on Escherichia coli, 0.83%.

Regarding `CCCCOc1ccc(-c2cc3c4nnc(SCC(=O)Nc5ccccc5Cl)n4ccn3n2)cc1`, the Inhibition with Staphylococcus aureus is on record as 3.41%; in the test on Escherichia coli it was -3.41%.

Take `O=C(Cn1nc2ccc(-c3ccc(Cl)cc3)nn2c1=O)N1CCN(c2ccccc2F)CC1`: the Inhibition in the test with Staphylococcus aureus is given as 9.33%; in the test with Escherichia coli it was -0.1%.

With `CCOc1ccc(N(Cc2ccccc2)S(=O)(=O)c2ccc3nncn3c2)cc1`, the values for the Inhibition in the test on Staphylococcus aureus and in the test with Escherichia coli were -0.89% and -1.41%, respectively.

With `CCc1nnc2c(=O)n(CC(=O)Nc3ccc(C#N)cc3)c3ccccc3n12`, the Inhibition with Staphylococcus aureus is 12.29%; in the test with Escherichia coli, -5.97%.

Take `CCCCc1ccc(NC(=O)CSc2nc3ccccc3n3c(C(C)C)nnc23)cc1`: the Inhibition with Staphylococcus aureus was -8.95%; in the test with Escherichia coli it was -2.74%.

With `COc1ccc(NC(=O)Cn2nc3c4cc(-c5ccc(OC)cc5)nn4ccn3c2=O)cc1`, the Inhibition with Staphylococcus aureus was 8.44%; in the test with Escherichia coli, 2.94%.

Consider `O=c1c2nn(Cc3cccc(F)c3)c(=O)n2ccn1-c1ccccc1`, for which the Inhibition with Staphylococcus aureus is -1.92%; in the test with Escherichia coli, -7.67%.

As to `Cc1ccccc1CN(c1ccc(C(C)C)cc1)S(=O)(=O)c1cccn2c(C)nnc12`, the Inhibition in the test with Staphylococcus aureus is on record as 9.54%; in the test with Escherichia coli it was -1.18%.
